# The full ranking holds about 33,000 sequences; the median of “E-score (-0.5 to 0.5)” is about -0.0034, and the highest 2% start at about 0.25. This excerpt belongs to a sample that is enriched for the highest values.
# Target: T1, Yap3 (UniProt P38749)
# T1 sequence: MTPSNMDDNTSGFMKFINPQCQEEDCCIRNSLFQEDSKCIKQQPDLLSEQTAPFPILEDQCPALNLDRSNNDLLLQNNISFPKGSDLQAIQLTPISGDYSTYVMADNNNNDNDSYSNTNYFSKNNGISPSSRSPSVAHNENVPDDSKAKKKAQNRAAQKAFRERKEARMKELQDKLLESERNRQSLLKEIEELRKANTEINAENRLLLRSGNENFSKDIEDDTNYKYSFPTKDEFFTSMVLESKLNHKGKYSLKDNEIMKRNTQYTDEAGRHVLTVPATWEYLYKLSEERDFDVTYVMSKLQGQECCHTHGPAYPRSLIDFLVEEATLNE
# Assay: PBM E-score (8-mer binding enrichment) (E-score (-0.5 to 0.5)); higher = stronger / more preferred TF binding
# Settings: protein concentration: 100 nM; construct: GST-full length
# Method: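 Universal 'all 10-mer' protein binding microarrays (Agilent AMADID 015681) probed with GST-tagged S. cerevisiae TFs (full-length or DBD) made by in vitro transcription/translation (PURExpress), about 100-200 nM. Bound TF was detected with fluorescent anti-GST. Each ungapped 8-mer (which stands for itself and its reverse complement) is scored by the PBM enrichment score (E-score), a modified Wilcoxon-Mann-Whitney statistic from -0.5 to +0.5, computed with the Universal PBM Analysis Suite. Scale: above 0.35 generally sequence-specific binding.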
row,Sequence,PBM E-score
1,GTGTCGAA,-0.0549
2,AGTCGCAC,-0.233
3,ATAAAATA,0.298
4,ACCTTCAG,-0.0617
5,ATTGGCTC,0.0983
6,ATAATTCA,0.282
7,ACTTAGTG,-0.0604
8,TCTATTCA,0.222
9,CAACGGTG,-0.243
10,GTTTTAAA,0.235
11,GTAGTCAA,-0.0796
12,ATTAGTTG,0.192
13,CATACTGA,0.136
14,CAATATTA,0.226
15,CTTTGTAA,0.27
16,ATTACCAC,0.136
17,AGAGATCA,0.0988
18,ATAAATTG,0.312
19,CTGCGATC,-0.0633
20,ACATATAT,0.123
21,ATCGTGGG,0.11
22,TTAACGAA,0.179
23,CCTTATTC,0.0232
24,AGAGGTAT,0.256
25,GTGAGGCA,0.0355

row,Sequence,PBM E-score
1,AAGAACGA,0.142
2,AATAAAAG,0.0973
3,GACTAAAA,0.0994
4,GAAACTAA,0.00343
5,ATCCATAA,0.258
6,AGATCTAT,-0.115
7,ACCAATAG,-0.0827
8,ACTTATTC,0.162
9,ATTTTTAA,0.295
10,CCTATTAC,0.176
11,AAAAATAC,0.14
12,GCTCCTAA,-0.265
13,ATAACCTG,-0.0425
14,ATTGTTCA,0.159
15,TTCTAAAA,0.0712
16,GTTATAAA,0.283
17,CCTGCATC,-0.0897
18,AATATATG,0.304
19,GCAACAAA,0.193
20,ATTAGGTC,0.286
21,AATATTCC,0.281
22,AAAATACT,0.0626
23,GGCTGCAC,-0.206
24,CATAAATA,0.197
25,TAGGTCAA,0.0932

row,Sequence,PBM E-score
1,TAAAATAA,0.0792
2,AAAGTGTC,-0.0685
3,AGTCAGGG,-0.185
4,TATGAATA,0.266
5,GAACTGTA,0.208
6,GCTCTGTA,-0.055
7,CGACTACA,0.0886
8,CTATCAAA,0.155
9,ACCCAGAA,0.158
10,GATAGATA,0.0286
11,GAAGCCTC,-0.198
12,AAATTTAT,0.144
13,ATTGTTAG,0.153
14,CCCTTTTC,-0.00476
15,CTGTATTA,0.258
16,AAATCCAT,0.29
17,GTGACTGA,0.167
18,AATTAATT,0.211
19,GTATCATA,0.276
20,AAACTAAT,0.272
21,GTTAGTCA,0.33
22,TCGATGCA,-0.0467
23,TCCTACAA,0.0495
24,GAATTGCA,0.101
25,TCTATAAA,0.111

row,Sequence,PBM E-score
1,GGCCCAAA,-0.0982
2,ACTCGAGC,0.0632
3,AAACATAT,0.305
4,CTGGTTGA,-0.256
5,GGTTAGTA,0.0941
6,ATCCTATA,0.26
7,ACTCTGCC,-0.104
8,ACAATTAC,0.203
9,ACTAAGAC,-0.0709
10,ACTCGCAC,-0.0984
11,AATTTAAT,0.261
12,AATTAGTC,0.303
13,ATATGATA,0.264
14,GTATATAC,0.0969
15,GTATATTA,0.211
16,ATCCGTTA,0.284
17,CTATATTA,0.325
18,AAATCCAG,0.249
19,AATTTCTG,0.089
20,CTAGTTAA,0.26
21,CACCAGAG,-0.215
22,ATTCAGAA,0.0683
23,CATTACTC,0.221
24,AATATAAG,0.353
25,GATATGCC,-0.0864

row,Sequence,PBM E-score
1,GTCAGCAC,-0.0445
2,CGTATTTA,0.313
3,CATTTCAA,0.265
4,AAGAACAC,0.147
5,AAACTAAG,0.186
6,GATTGGAC,0.0901
7,CTAATAAA,0.178
8,AACCATAA,0.15
9,AAATATAC,0.19
10,AAGTATGA,0.0367
11,TTGTACAA,0.185
12,AAGGACAC,-0.0338
13,CACGGATA,0.291
14,CAATATAC,0.112
15,ATCAGCTG,0.195
16,AAATTAGA,0.201
17,GTTAGTGA,0.0844
18,AGCAAAAA,0.122
19,TATAGTAA,0.27
20,ATATCATG,0.101
21,GGGGAGAC,-0.304
22,GTTACGTA,0.182
23,AACAAAAG,0.164
24,AATCAATG,0.2
25,AGTAATTC,0.235

row,Sequence,PBM E-score
1,CATAGTAA,0.198
2,GGATGATA,0.122
3,GTATCCGA,-0.0824
4,GAACTAAA,0.0567
5,CTGTTTCA,0.0525
6,GTACTTCA,0.287
7,GATATACA,0.187
8,CTGGGCGC,-0.229
9,AAATCCTT,-0.0476
10,CATCGCTA,0.0613
11,ATCCCATA,-0.106
12,AAATACAT,0.154
13,AGTAATCA,0.117
14,CTTACTAA,0.443
15,AAAGGTAA,0.0127
16,GTGTATTA,0.338
17,CATAAGAG,-0.071
18,CTCTAATC,-0.0693
19,ATAAGTCA,0.262
20,AAAACTAT,0.182
21,ACAGACGC,-0.168
22,CGACGTCA,0.0828
23,AGAGCCAG,-0.175
24,AATGAGAC,-0.0964
25,ATTTTCCC,0.0787

row,Sequence,PBM E-score
1,AATATAAC,0.247
2,AGACATAT,0.185
3,GAGTCATC,-0.00184
4,AGTTTATA,0.205
5,ATATTAGA,0.175
6,AGAAAGAA,0.0357
7,AATGTGAA,0.255
8,TGACGTCA,0.331
9,TACGGATA,0.0129
10,ATGACTAG,0.07
11,ACATTTAA,0.221
12,CTTACAAA,0.19
13,AATAGCGT,0.195
14,ATTAAAGG,0.199
15,CGATCGGC,0.00629
16,ATGTAGTA,0.237
17,GCAGTGTA,0.0324
18,TCTTGTAA,0.118
19,AACGGATG,-0.101
20,CGAACAAG,0.0425
21,AACTGGAC,0.0415
22,TATAATCA,0.265
